This is part of a sample that, as a whole, favours compounds with a hit. Of some 79,000 tested, about 15% had one in any assay. The source made the active and inactive calls. Cut-off read from the data, not from the text of the source: active = growth inhibition above about 70%; inactive = the rest. Where a SMILES comes first, the peptide text is derived from it. [ ]: non-standard residue; d: D form. Nva = CCC[CH](N)C(=O)O
test: NCI Yeast Anticancer Drug Screen. Data for the rad50 strain (AID 155);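 note: 0% = growth of vehicle-only cultures of the same strain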; conditions: S. cerevisiae rad50 strain growth inhibition; at 5.0 µM (retest, dose inferred, filed as 0.5); stronger effect = higher value
In short: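 Vehicle-treated cultures provide the reference for the growth inhibition reported for compound-exposed, repair-deficient yeast.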

SMILES	growth inhibition
O=[N+]([O-])c1ccc(-c2ccc(-c3csc(Nc4ccccc4)n3)o2)cc1	42% (inactive)
C1=C(C2=C[P+](c3ccccc3)(c3ccccc3)C=C(c3ccccc3)O2)OC(c2ccccc2)=C[P+]1(c1ccccc1)c1ccccc1	7% (inactive)
Cc1ccc(C2C(O)=C(c3ccccc3)Sc3ccc(C)cc32)cc1 (stereo not given)	12% (inactive)
CCc1n[nH]c(CC)c1CCCCCCOc1ccc(OC)cc1Cl	-8% (inactive)
C=C1CC[C@H]2C(C)=CC[C@@H]3[C@H](OC(=O)[C@H]3CN3CCN(c4ccc(C)c([N+](=O)[O-])c4)CC3)[C@@H]12	29% (inactive)
C(CCCCCN1CCCCC1)CCCCN1CCCCC1	-14% (inactive)
CN(Cc1cnc2nc(N)nc(N)c2n1)c1ccc(C(=O)NC(CCC(=O)O)C(=O)O)cc1C(F)(F)F (stereo not given)	-2% (inactive)
CC(C(=O)O)C(N)C(=O)O (stereo not given)	-1% (inactive)
CCCCCCCCCCN(CCCCCCCCCC)C1CC(OC2CC(O)(C(O)CO)Cc3c(O)c4c(c(O)c32)C(=O)c2c(OC)cccc2C4=O)OC(C)C1O (stereo not given)	15% (inactive)
COc1ccc(OCC(O)CN2CCN(c3cccc(Cl)c3)CC2)cc1 (stereo not given)	-2% (inactive)
O=C(O)c1ccccc1C(=O)c1ccc2c(c1)Cc1ccccc1-2	-5% (inactive)
Cc1cc(C2c3ccccc3-c3ccccc32)cc(C)c1O	9% (inactive)
CC(C)(C)c1cc(Cl)c(O)c(Cc2cc(C(C)(C)C)cc(Cl)c2O)c1	5% (inactive)
COc1cccc(/C=C/C(C)=O)c1OC	2% (inactive)
Cc1nc2c(cnn2C)cc1CCc1ccccc1	2% (inactive)
O=C1C(C(O)(C(F)(F)Cl)C(F)(F)Cl)CCCC1C(O)(C(F)(F)Cl)C(F)(F)Cl (stereo not given)	95% (active)
C=CCNCCC1CCCCCC1	7% (inactive)
CCCC(N)C(=O)NC(C(=O)O)C(C)C (stereo not given) (H-[Nva]-Val-OH; configuration not given here)	-2% (inactive)
Cc1cc(N)c2cc(NC(=O)Nc3ccc4nc(C)cc(N)c4c3)ccc2n1	100% (active)
COc1ccc(N=Cc2ccccc2O)cc1	-9% (inactive)

SMILES	growth inhibition
Cc1cc(Br)c2ccccc2c1N	1% (inactive)
c1ccc(-c2cc(Nc3ccc4c(c3)OCO4)c3cc(C4CCCCC4)ccc3n2)cc1	10% (inactive)
CCCCCCCCc1cc[n+](C2=C([O-])c3ccccc3C(=O)C2=O)cc1	99% (active)
CCCCCCCCCCCc1nnc(N)o1	28% (inactive)
O=C1OC(OCC#CCOC2OC(=O)C(Cl)=C2Cl)C(Cl)=C1Cl (stereo not given)	37% (inactive)
O=S(=O)(O)CC[S][Sn]([S]CCS(=O)(=O)O)([c]1ccccc1)[c]1ccccc1 (tested in a mixture with another compound)	84% (active)
CC(C)NC(=O)OCCS(=O)c1c(Cl)c(Cl)nn1C (stereo not given)	-15% (inactive)
CN1N=C2c3ccccc3CC[C@H]2C1c1cccc(O)c1 (stereo not given in full)	-36% (inactive)
O=C1CSC(=S)N1/N=C/c1ccc(Cl)c([N+](=O)[O-])c1	28% (inactive)
O=C(O)CCCCCCCCC(=O)CCl	9% (inactive)
O=C(NC1CCN(Cc2ccccc2)CC1)c1ccccc1I	48% (inactive)
Cc1ccc(Nc2nc3c(s2)C(=O)c2ccccc2C3=O)cc1	37% (inactive)
O=C(/C=C/c1ccccc1)c1cc2c(cc1O)OCO2	-6% (inactive)
O=[N+]([O-])c1ccc(Sc2ccc([N+](=O)[O-])o2)o1	93% (active)
CCCCCCCCN(CCCCCCCC)CC(O)c1cc(OCC)nc2ccccc12 (stereo not given)	2% (inactive)
CC(O)CCc1nc2ccccc2[nH]1 (stereo not given)	3% (inactive)
CCCCCCCCCCCCCCCCSC(=NC)NC	89% (active)
O=C(O)CCC(O)=C1S(=O)(=O)OCCOS1(=O)=O	-21% (inactive)
CCCCCCCCCCCCCCCCN	98% (active)
COC1=C(Br)C(=O)N/C1=C(\OC)c1ccccc1	4% (inactive)

Source: PubChem BioAssay (NCI)
